From ChEMBL document CHEMBL2218924, “A broad activity screen in support of a chemogenomic map for kinase signalling research and drug discovery” (Biochem J, 2013) come the findings set out here.

In the assay the target is Mast/stem cell growth factor receptor Kit (Homo sapiens) (UniProt P10721). The note with it: at 10 µM.
Mast/stem cell growth factor receptor Kit (Homo sapiens), sequence (P10721 whole entry): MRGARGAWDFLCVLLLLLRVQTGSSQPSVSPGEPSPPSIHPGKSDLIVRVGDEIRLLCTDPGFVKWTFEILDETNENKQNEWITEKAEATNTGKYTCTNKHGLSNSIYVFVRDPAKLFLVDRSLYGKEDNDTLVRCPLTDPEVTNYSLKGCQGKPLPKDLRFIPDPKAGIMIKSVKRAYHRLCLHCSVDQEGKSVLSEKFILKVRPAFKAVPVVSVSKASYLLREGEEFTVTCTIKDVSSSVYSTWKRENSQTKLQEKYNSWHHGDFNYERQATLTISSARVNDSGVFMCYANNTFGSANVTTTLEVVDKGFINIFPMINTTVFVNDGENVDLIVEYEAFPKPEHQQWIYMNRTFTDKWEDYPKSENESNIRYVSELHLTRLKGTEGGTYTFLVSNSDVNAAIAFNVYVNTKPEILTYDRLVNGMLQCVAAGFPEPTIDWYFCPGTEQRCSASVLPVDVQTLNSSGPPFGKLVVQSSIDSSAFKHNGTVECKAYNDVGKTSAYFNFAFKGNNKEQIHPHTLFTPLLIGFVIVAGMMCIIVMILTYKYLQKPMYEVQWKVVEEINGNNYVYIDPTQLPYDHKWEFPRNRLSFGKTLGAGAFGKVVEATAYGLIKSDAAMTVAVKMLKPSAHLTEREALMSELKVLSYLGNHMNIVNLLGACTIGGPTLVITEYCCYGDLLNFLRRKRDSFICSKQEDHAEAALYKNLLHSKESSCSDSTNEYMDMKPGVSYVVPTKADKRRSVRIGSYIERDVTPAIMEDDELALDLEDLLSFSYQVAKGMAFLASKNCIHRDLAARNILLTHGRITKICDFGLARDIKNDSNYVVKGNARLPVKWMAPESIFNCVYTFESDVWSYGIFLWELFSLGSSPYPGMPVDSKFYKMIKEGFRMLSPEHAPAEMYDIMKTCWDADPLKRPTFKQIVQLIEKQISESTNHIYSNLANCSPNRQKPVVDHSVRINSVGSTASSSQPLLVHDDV
As for `O=c1[nH]c2ccccc2n1C1CCN(Cc2ccc(-c3nc4cc5[nH]cnc5cc4nc3-c3ccccc3)cc2)CC1`, the residual activity amounted to 87%. `O=C1Nc2ccc3ncsc3c2/C1=C/c1c[nH]cn1`: the residual activity was 4%. To `CCc1nc(-c2ccc(OC)cc2)[nH]c1-c1ccncc1` belongs 104%. To `COc1cc(OC)c(/C=C2\C(=O)Nc3ccccc32)c(OC)c1` belongs 105%; to `CCn1cnc2c(Nc3cccc(Cl)c3)nc(N[C@@H]3CCCC[C@@H]3N)nc21`, 86%; to `O=[N+]([O-])/C=C/c1ccc2c(c1)OCO2`, 99%. For `COc1ccc2c(c[n+](C)c3c4cc5c(cc4ccc23)OCO5)c1OC`, the residual activity amounted to 95%. As for `COc1cc2ncnc(Nc3ccc(OCc4ccccc4)cc3)c2cc1OC`, the residual activity is 29%. Consider `c1cc(-c2cnn3cc(-c4ccc(OCCN5CCCCC5)cc4)cnc23)ccn1`, for which the residual activity came out at 2%. Turning to `C[S+]([O-])c1ccc(-c2nc(-c3ccc(F)cc3)c(-c3ccncc3)[nH]2)cc1` (configuration not stated), the residual activity was 102%. Then `CC(C)[C@H](CO)Nc1nc(Nc2cccc(Cl)c2)c2ncn(C(C)C)c2n1`, with 98%; and `COC(=O)[C@@]1(O)C[C@H]2O[C@]1(C)n1c3ccccc3c3c4c(c5c6ccccc6n2c5c31)C(=O)NC4`, with 20%.
